# Source: PubChem BioAssay AID504834 (National Center for Advancing Translational Sciences (NCATS), 2011)
# Among all 320,000 compounds or so, about 22,000 (6.9%) were called active. Another 27% or so got no clear call; they are omitted. The entries come from a sample that favours actives as a whole. Unmarked numbers belong to inactive results. Calls follow the shape of the dose curve; as a rule, active = well fitted inhibition curve with a large enough effect; inconclusive = small, poorly fitted or top-dose-only effect, or another doubt; inactive = no such curve, though single readings can be large or run the other way.
# Assay: Primary qHTS for delayed death inhibitors of the malarial parasite plastid, 96 hour incubation
# Conditions: P. falciparum luciferase reporter growth; series mostly up to 28.7 µM; activity change, negative = inhibition: at the top concentration
# Method in brief: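 Readout is luminescence from an integrated firefly luciferase in P. falciparum. Red cells, 2% hematocrit and 0.05% parasitemia final, were cultured with compound through two parasite generations (96 hours) at 37 C, 5% CO2.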
# % is scaled to controls: 0 for no effect and ±100 for the full control effect; potency is read from the fitted curve at half-maximal effect.
Compound,"activity change, negative = inhibition",Potency
O=C(Nc1nc(-c2ccncc2)cs1)C1COc2ccccc2O1 (centres undefined),5.96%,–
CC1CCN(C(=O)Cn2cc(C(=O)c3ccco3)c3ccccc32)CC1,–,10.4 µM (active)
CCNC(=S)N(CCN(CC)CC)Cc1cc2cc3c(cc2[nH]c1=O)OCCO3,-17.8%,–
COc1ccccc1NC(=O)C1=C(C)NC(=O)NC1c1ccc(C)s1 (centres undefined),–,6.57 µM (active)
Cn1nnnc1SCC(=O)Nc1ccccc1C(=O)NC1CC1,11.2%,–
Cc1ccc(NC(=O)CCNS(=O)(=O)c2ccc3c(c2)oc(=O)n3C)cc1C,14.7%,–
CCn1nc(C)c(/C=N/NC(=O)Cc2ccc(Cl)cc2)c1C,1.71%,–
CC(=O)c1cccc(NC(=O)C2COc3ccccc3O2)c1 (centres undefined),–,2.62 µM (active)
C=CC(COCc1ccccc1)N(Cc1ccccc1)S(=O)(=O)c1ccccc1Br (centres undefined),–,9.28 µM (active)
Cc1ccc(F)cc1NC(=O)N1CCCN(c2ccc(C(F)(F)F)cn2)CC1,-5.35%,–
COCCn1c(SC(C)C(=O)NC2CC2)nnc1-c1cccc(C)c1 (centres undefined),4.07%,–
O=C(Nc1nc2ccc([N+](=O)[O-])cc2s1)c1ccc(S(=O)(=O)N2CCCc3ccccc32)cc1,-26.7%,–
CCOC(=O)c1ccccc1CN1C(=O)c2ccccc2S1(=O)=O,-21.7%,–
CN(C)c1ccc(C2Nc3ccccc3C(=O)N2NS(=O)(=O)c2ccccc2)cc1 (centres undefined),7.21%,–
COc1cc(C)c(C)cc1S(=O)(=O)N1CCCc2ccccc21,-9.05%,–
CCCCn1c(N)c(N(CC(C)C)C(=O)c2cccc(S(=O)(=O)N3CC(C)OC(C)C3)c2)c(=O)[nH]c1=O (centres undefined),-20.2%,–
COC(=O)c1ccc(NC(=O)c2cc(Cl)ccc2OC)cc1,0%,–
O=C(Nc1ccccc1C(=O)N1CCOCC1)c1ccc(Cl)cc1,–,13.1 µM (active)
CCN(CC)C(=O)Oc1ccc(Br)cc1C(=O)Nc1ccc(F)c(Cl)c1,–,11.7 µM (active)
CS(=O)(=O)N(CC(=O)Nc1ccc(F)cc1)C1CCCCC1,19.4%,–
O=C(NCc1ccncc1)c1ccc(NS(=O)(=O)c2cccc([N+](=O)[O-])c2)cc1,-1.86%,–
CC(C)C(=O)N1CC(=O)Nc2ccc(F)cc2C1c1ccc(F)cc1 (centres undefined),17.2%,–
CCc1nnc(NC(=O)CSCc2cc(=O)n3cc(C)sc3n2)s1,29.2%,–
Cc1cc(=O)[nH]c2nnnn12,26%,–
Cc1cccc(-n2c(=O)c3c(C)c(C)sc3n(CC(N)=O)c2=O)c1,32.2%,–

Compound,"activity change, negative = inhibition",Potency
Cc1ccc(S(=O)(=O)N(C)CC(=O)NC2CCCC2)cc1,-4.78%,–
COc1ccc(-n2nc(C(=O)NCC(=O)Nc3cccc(C)n3)c3ccccc3c2=O)cc1,19.7%,–
O=C(CN1CCOCC1)N/N=C/c1ccc(-c2ccc(Br)cc2)o1,10.5%,–
CC(=O)Nc1ccc(S(=O)(=O)N2CCn3cccc3C2C)cc1 (centres undefined),-27.5%,–
O=C(COC(=O)C1CC2CCCC(C1)C2=O)NC(=O)c1ccccc1 (centres undefined),11.2%,–
CC1CCCN(S(=O)(=O)c2ccc(-c3ccc(=O)[nH]n3)o2)C1 (centres undefined),-16.1%,–
Oc1ccccc1CNc1ncc(Br)cc1Br,–,13.1 µM (active)
CCOC(=O)C1=C(C)NC(=S)NC1c1cccs1 (centres undefined),16.8%,–
Cn1c(-c2sc3cc(C(F)(F)F)cnc3c2-c2ccccc2)n[nH]c1=S,-10.7%,–
O=C1CN(C(=O)c2ccccc2F)C(c2ccc(F)cc2)c2cc(F)ccc2N1 (centres undefined),13%,–
Cc1ccc(NC(=O)C(CC(=O)O)C2CCCO2)c(C)c1 (centres undefined),8.69%,–
Cc1csc(NC(=O)CSc2ccc(-c3ccc(F)cc3)nn2)n1,-36.6% [at 1.15 µM],–
CCOC(=O)c1cc2n(c1N)-c1ccccc1C2=O,-2.58%,–
Cc1ccccc1OCc1nnc(SCC(=O)N2c3ccccc3Sc3ccc(Cl)cc32)o1,–,13.1 µM (active)
O=C(CCCC(=O)N(CC(=O)NC1CCCC1)Cc1ccccc1Cl)Nc1ccccn1,-35.8%,–
Cc1ccc2c(c1)C(c1ccccc1)N(C(=O)c1ccc(F)cc1)CC(=O)N2 (centres undefined),24.6%,–
Cn1c(=O)oc2cc(S(=O)(=O)NCCC(=O)NCc3ccccc3Cl)ccc21,–,10.4 µM (active)
CCCN(CC(=O)Nc1ccccc1C)C(=O)c1ccc2[nH]c3c(c2c1)CC(C)CC3 (centres undefined),–,13.1 µM (active)
CC(=O)Nc1ccc(C(=O)C(Cc2ccccc2)N(C)C)cc1 (centres undefined),2.69%,–
CCc1ccc(C(=O)COC(=O)c2ccco2)cc1,-16.8%,–
O=C(COC(=O)CCc1nc2ccccc2c(=O)[nH]1)Nc1ccc(N2CCOCC2)cc1,31.5%,–
CCCc1cc(=O)oc2c(C)c(OC(C)C(=O)NCC(O)c3ccccc3)ccc12 (centres undefined),-15.3%,–
Cc1ccc2c(c1)C1CN(C)CCC1N2C(=O)Cn1nnc(-c2ccccc2F)n1 (centres undefined),27.2%,–
O=C(Nc1nnc(CCN2CCCCC2)s1)c1cccc(Cl)c1,29.8%,–
